The results in this text go back to PubChem BioAssay (EPA / NIEHS).

The nature of experiment [1]: APR_HepG2_NuclearSize_24hr: Apredica 24-hour HepG2 Assay for Nuclear Size (AID 2282907). As to conditions: high-content imaging, actives raise or lower the signal. A digest of the protocol: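 Nuclear size is measured by fluorescence high-content imaging of Hoechst-labelled HepG2 nuclei after 24 hr of treatment (0.39–200 uM, 0.5% DMSO). Cells are fixed in 3.7% formaldehyde before staining, and DMSO serves as the baseline for bidirectional curve fitting.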

Experiment [2] can be described thus: APR_HepG2_CellLoss_24hr: Apredica 24-hour HepG2 Assay for Cell Loss (AID 2282908).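 As to AC50: fit in both directions so a hit may be cell loss or gain.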 To be noted: high-content imaging. The essentials: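 Nuclear count serves as the viability measure: treated cells are fixed, permeabilized and labelled with Hoechst 33342, and six images per well are analysed to identify valid nuclei. Doses span 0.39–200 uM, and activity in either direction is scored against DMSO.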

A short description of experiment [3]: APR_HepG2_MicrotubuleCSK_24hr: Apredica 24-hour HepG2 Assay for Microtubule CSK Stabilty (AID 2282909). To be noted: HepG2 microtubule cytoskeleton imaging, actives raise or lower the signal. A digest of the protocol:
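Compounds were applied to HepG2 cells for 24 hours across 0.39–200 uM in duplicate, with final DMSO at 0.5% v/v. Fixed, permeabilized cells were labeled for alpha-tubulin and nuclei, and tubulin fluorescence was quantified by imaging, fitted bidirectionally against DMSO.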

Experiment [4] can be described thus: APR_HepG2_MitoticArrest_24hr: Apredica 24-hour HepG2 Assay for Mitotic Arrest (AID 2282910). As to conditions: high-content imaging, actives raise or lower the signal. A digest of the protocol:
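HepG2, 24 hr dosing, 0.39–200 uM, 0.5% DMSO final. Formaldehyde-fixed, Triton-permeabilised, anti-phospho-histone H3 plus Hoechst. ArrayScan imaging at 20x; bidirectional fit vs DMSO baseline.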

Experiment [5] is described as follows: APR_HepG2_MitoMembPot_24hr: Apredica 24-hour HepG2 Assay for Mitochondrial Membrane Potential (AID 2282911). As to conditions: imaging, actives raise or lower the signal. A digest of the protocol: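 HepG2 human liver cells were exposed 24 hr to compounds at 0.39–200 uM (final DMSO 0.5% v/v) in duplicate. MitoTracker Red CMXRos (250 nM, 30 min) was loaded before formaldehyde fixation; fluorescence was imaged by ArrayScan HCS and fitted bidirectionally versus DMSO.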

Experiment [6] can be described thus: APR_HepG2_MitoMass_24hr: Apredica 24-hour HepG2 Assay for Mitochondrial Mass (AID 2282912). To be noted: high-content imaging, actives raise or lower the signal. The essentials:
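After 24 hr of treatment at 0.39 to 200 uM, HepG2 cells take up 250 nM MitoTracker Red CMXRos for 30 min and are then fixed with 3.7% formaldehyde. Per-well images are quantified, and any change in either direction is scored against solvent.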

Experiment [7] can be described thus: APR_HepG2_p53Act_24hr: Apredica 24-hour HepG2 Assay for p53 Activation (AID 2282913).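 Also: p53 protein immunofluorescence averaged per cell in HepG2 with Hoechst nuclei.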 To be noted: high-content imaging, actives raise or lower the signal. The essentials:
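HepG2 cells exposed 24 hr to compounds at 0.39–200 uM (10 concentrations, duplicate), final DMSO 0.5% v/v. After formaldehyde fixation and Triton permeabilization, p53 was immunolabeled (sheep anti-p53, Cy5 secondary) with Hoechst 33342 nuclear counterstain, then imaged by high-content fluorescence microscopy.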

Experiment [8] is described as follows: APR_HepG2_CellCycleArrest_72hr: Apredica 72-hour HepG2 Assay for Cell Cycle Arrest (AID 2282914). As to conditions: high-content imaging, actives raise or lower the signal. A digest of the protocol: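 HepG2 cells were exposed to compounds at 0.39–200 uM (0.5% v/v DMSO final, duplicates) for 72 hr, fixed in 3.7% formaldehyde, permeabilized and stained with Hoechst 33342. Nuclear DNA content was quantified by high-content imaging; gain or loss of signal was fitted bidirectionally against DMSO.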

A short description of experiment [9]: APR_HepG2_CellLoss_72hr: Apredica 72-hour HepG2 Assay for Cell Loss (AID 2282915). As to conditions: high-content imaging. The essentials:
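HepG2 cells exposed 72 h to compound at 0.39–200 uM (10 concentrations, duplicate) in 0.5% DMSO. Fixed with 3.7% formaldehyde and Hoechst 33342-stained. Imaged at 20x; nuclear count gives cell number, fitted bidirectionally versus DMSO.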

Experiment [10] is described as follows: APR_HepG2_P-H2AX_72hr: Apredica 72-hour HepG2 Assay for H2AX Phosphorylation (AID 2282916).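 Also: phospho-histone H2A.x immunostain intensity per cell marking DNA damage.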 As to conditions: imaging, actives raise or lower the signal. The essentials: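 Human hepatoma HepG2 cells are dosed across ten concentrations (0.39 to 200 uM, 0.5% v/v DMSO) and incubated 72 hr. Phospho-histone H2A.x is then detected by antibody staining alongside c-Jun and Hoechst, and quantified by automated fluorescence imaging.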

Experiment [11] is described as follows: APR_HepG2_MitoMembPot_72hr: Apredica 72-hour HepG2 Assay for Mitochondrial Membrane Potential (AID 2282917). To be noted: imaging, actives raise or lower the signal. A digest of the protocol:
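HepG2 cells dosed 72 hr with compound at 0.39–200 uM in duplicate, 0.5% v/v DMSO final. Mitochondria stained with 250 nM MitoTracker Red CMXRos for 30 min before formaldehyde fixation, imaged by high-content fluorescence; bidirectional fit versus DMSO.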

A short description of experiment [12]: APR_HepG2_MitoticArrest_72hr: Apredica 72-hour HepG2 Assay for Mitotic Arrest (AID 2282918). To be noted: high-content imaging, actives raise or lower the signal. The essentials: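 HepG2 cells were exposed for 72 hr to compound at 0.39–200 uM (10 concentrations, duplicate) in 0.5% v/v DMSO, fixed in 3.7% formaldehyde, immunostained for phospho-histone H3 with Hoechst 33342 and imaged by high-content fluorescence; bidirectional fits versus DMSO.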

Experiment [13] is described as follows: APR_HepG2_MicrotubuleCSK_72hr: Apredica 72-hour HepG2 Assay for Microtubule CSK Stabilty (AID 2282919). To be noted: HepG2 microtubule cytoskeleton, high-content imaging, actives raise or lower the signal. The essentials: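 HepG2, 72 hr cmpd exposure, 0.39–200 uM (10 pts, duplicate), 0.5% DMSO. 3.7% formaldehyde fix, 0.5% Triton perm, anti-alpha-tubulin/Cy5 plus Hoechst. HCS fluorescence intensity; bidirectional fit vs DMSO baseline; taxol as positive control.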

Experiment [14] in a line: APR_HepG2_P-H2AX_24hr: Apredica 24-hour HepG2 Assay for H2AX Phosphorylation (AID 2282920). As to conditions: high-content imaging, actives raise or lower the signal. The essentials:
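HepG2 human liver cells were exposed for 24 hr to compounds at 0.39–200 uM in duplicate, with 0.5% v/v DMSO final. Fixed cells were immunostained for phospho-histone H2A.x plus Hoechst 33342, imaged by HCS fluorescence, and fitted bidirectionally against DMSO.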

Experiment [15] can be described thus: APR_HepG2_StressKinase_72hr: Apredica 72-hour HepG2 Assay for Stress Kinase (AID 2282921). To be noted: HepG2 stress kinase (phospho-c-Jun) imaging, actives raise or lower the signal. The essentials:
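After a 72 h compound treatment spanning 0.39 to 200 uM, formaldehyde-fixed cells are labelled for phosphorylated c-Jun and nuclei, imaged by automated fluorescence microscopy, and activity is fitted in both directions relative to DMSO controls.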

A short description of experiment [16]: APR_HepG2_StressKinase_24hr: Apredica 24-hour HepG2 Assay for Stress Kinase (AID 2282922). To be noted: HepG2 stress kinase (phospho-c-Jun) imaging, actives raise or lower the signal. The essentials:
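Read-out: phospho-c-Jun immunofluorescence (Cy3 secondary) quantified by high-content imaging at 20x, nuclei defined by Hoechst 33342. Human HepG2 liver cells dosed 24 hr, 0.39–200 uM, DMSO 0.5% v/v; gain or loss of signal fitted relative to DMSO.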

Experiment [17] in a line: APR_HepG2_p53Act_72hr: Apredica 72-hour HepG2 Assay for p53 Activation (AID 2282923).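 Also: average cellular p53 protein immunofluorescence intensity in HepG2 cells.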 As to conditions: high-content imaging, actives raise or lower the signal. A digest of the protocol:
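Imaging-based endpoint: after 72 hr compound exposure (up to 200 uM, 0.5% DMSO), fixed and permeabilized monolayers were labelled with anti-p53 antibody and imaged; signal change in either direction was fitted relative to DMSO controls.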

A short description of experiment [18]: APR_HepG2_MitoMass_72hr: Apredica 72-hour HepG2 Assay for Mitochondrial Mass (AID 2282924).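 Also: MitoTracker Red CMXRos stain intensity per cell imaged as mitochondrial mass.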 To be noted: high-content imaging, actives raise or lower the signal. The essentials: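 Read-out: MitoTracker Red fluorescence intensity from automated imaging (20x, six fields per well) in human HepG2 liver cells. Dosing ran 72 hr, 0.39–200 uM, 0.5% DMSO; bidirectional curve fitting versus DMSO baseline.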

Experiment [19] is described as follows: APR_HepG2_NuclearSize_72hr: Apredica 72-hour HepG2 Assay for Nuclear Size (AID 2282925). To be noted: high-content imaging, actives raise or lower the signal. The essentials: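 Read-out: nuclear diameter from Hoechst 33342 images (ArrayScan, 20x, six fields/well), via cell-cycle image analysis. HepG2 were dosed 0.39–200 uM for 72 hr in 0.5% DMSO. Bidirectional fit relative to DMSO.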

The nature of experiment [20]: ATG_CRE_CIS: Attagene CIS-FACTORIAL HepG2 Assay for human cAMP Responsive Element (CRE) binding protein 3 (AID 2282926). As to conditions: HepG2 CRE cis-reporter, Attagene multiplexed mRNA; actives raise or lower the signal. The essentials:
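Capillary electrophoresis of 6-FAM-labelled, HpaI-digested PCR products quantified reporter transcripts. These came from HepG2 transiently transfected with cis-element reporters and exposed to test chemicals for 24 hours, with DMSO defining baseline activity.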

SMILES strings stand for the structures. Calls of active or inactive are those of the source. The calls were made as follows: active = hit-call score of the fitted dose curve at least 0.9, where 1 is the maximum; inactive = score below 0.9.

Regarding `CCOC(=O)c1ccc(O)cc1`, the call in experiment [1], in [2], in experiment [3], in [4], in experiment [5] and in experiment [6] was inactive. Moreover, the result in experiment [7], in experiment [8], in experiment [9], in experiment [10], in [11] and in experiment [12] was inactive. In addition, the compound was classed as inactive in experiment [13], in experiment [14], in experiment [15], in [16], in experiment [17] and in experiment [18]. For the same compound, the compound was classed as inactive in experiment [19] and in [20].

For `COc1nc(C)nc(NC(=O)NS(=O)(=O)c2ccccc2OCCCl)n1`, the call in experiment [1], in [2], in [3], in experiment [4], in [5] and in experiment [6] was inactive. Besides, the outcome in [7], in experiment [8], in experiment [9], in experiment [10], in [11] and in [12] was inactive. Moreover, the compound was called inactive in experiment [13], in [14], in [15], in [16], in [17] and in [18]. Moreover, the outcome in [19] was inactive.

As for `COC(=O)CSc1cc(N=c2sc(=O)n3n2CCCC3)c(F)cc1Cl`, the outcome in experiment [1], in [3], in experiment [4], in experiment [5], in experiment [6] and in experiment [7] was inactive. For the same compound, the compound was classed as inactive in experiment [8], in [10], in experiment [11], in experiment [12], in [13] and in experiment [14]. The compound was classed as inactive in experiment [15], in experiment [16], in experiment [18] and in experiment [19]. In addition, the half-maximal activity concentration (AC50) in [2] is 103 µM (active); in experiment [9], 98.9 µM (active).

As for `C#C[C@]1(O)CC[C@H]2[C@@H]3CCC4=CC(=O)CC[C@@H]4[C@H]3CC[C@@]21CC`, the result in [1], in experiment [2], in experiment [3], in experiment [4], in experiment [5] and in experiment [6] was inactive. Besides, the compound was called inactive in experiment [7], in experiment [8], in experiment [9], in experiment [10], in [11] and in experiment [12]. Also, the compound was called inactive in experiment [13], in experiment [14], in [15], in experiment [16], in [17] and in experiment [18]. Further, the compound was classed as inactive in experiment [19] and in experiment [20].

As for `O=C(O)C1(C(=O)Nc2ccc(Cl)cc2Cl)CC1`, the compound was classed as inactive in experiment [1], in experiment [2], in experiment [3], in experiment [4], in [5] and in experiment [6]. Besides, the outcome in [7], in [8], in experiment [9], in experiment [10], in experiment [11] and in experiment [12] was inactive. Besides, the compound was classed as inactive in experiment [13], in experiment [14], in experiment [15], in [16], in experiment [17] and in [18]. Moreover, in experiment [19], the result was inactive.

As for `CCCCC(CC)COC(=O)c1ccccc1C(=O)O` (stereo not drawn), the compound was called inactive in experiment [1], in experiment [2], in experiment [3], in experiment [4], in [5] and in experiment [6]. The call in experiment [7], in experiment [8], in experiment [9], in [10], in [11] and in experiment [12] was inactive. In addition, the compound was classed as inactive in [13], in [14], in [15], in experiment [16], in experiment [17] and in [18]. Also, the compound was classed as inactive in experiment [19].

`CCCN(CCC)C(=O)SCC`: the call in experiment [1], in [2], in experiment [3], in [4], in experiment [5] and in experiment [6] was inactive. Besides, the compound was classed as inactive in experiment [7], in [8], in experiment [9], in [10], in experiment [11] and in [12]. In addition, the outcome in experiment [13], in experiment [14], in [15], in experiment [16], in [18] and in experiment [19] was inactive.

The term AC50 denotes the concentration at which the activity in the assay is half-maximal.
